Screening data from PubChem BioAssay.
Tau ThT inhib: qHTS for Inhibitors of Tau Fibril Formation, Thioflavin T Binding; recombinant tau K18 P301L, heparin-induced fibrillization, ThT fluorescence; hit rate 2.1% among 270,000; Potency, µM (doses to about 57.4 µM), most hits filed as inhibitors; Microtubule-associated protein tau (Homo sapiens), P10636; also: nearly all actives have a fitted effect of over 55% in size
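Aggregation was driven by heparin (20 uM final) acting on recombinant tau […] bearing P301L in 100 mM sodium acetate pH 7; fibrils were detected with Thioflavin T.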
Tau fibril FP: qHTS for Inhibitors of Tau Fibril Formation, Fluorescence Polarization. K18 P301L tau heparin fibrillization, Alexa594 FP, 6 h. Potency, µM (doses to about 57.7 µM), hits mostly inhibitors. hit rate 0.39% among 280,000. Microtubule-associated protein tau (Homo sapiens), P10636. AID 1468, 2008; also: nearly all actives have a fitted effect of over 55% in size
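Human tau K18 […] P301L fragment, 15 uM unlabeled plus 0.24 uM Alexa 594-labeled tau (final), with compound and 20 uM heparin in 100 mM sodium acetate pH 7; 6 hr at 37 C, then Alexa 594 FP read.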
USP1 inh: Inhibitors of USP1/UAF1: Primary Screen; recombinant USP1/UAF1, Ub-Rhodamine cleavage fluorescence; AID 743255, 2014; hit rate 0.23% among 390,000; Potency, µM (doses to about 57.1 µM), actives largely listed as inhibitors; Ubiquitin carboxyl-terminal hydrolase 1 (Homo sapiens), O94782; also: nearly all actives have a fitted effect of over 60% in size
Target sequence (O94782 whole entry, looked up): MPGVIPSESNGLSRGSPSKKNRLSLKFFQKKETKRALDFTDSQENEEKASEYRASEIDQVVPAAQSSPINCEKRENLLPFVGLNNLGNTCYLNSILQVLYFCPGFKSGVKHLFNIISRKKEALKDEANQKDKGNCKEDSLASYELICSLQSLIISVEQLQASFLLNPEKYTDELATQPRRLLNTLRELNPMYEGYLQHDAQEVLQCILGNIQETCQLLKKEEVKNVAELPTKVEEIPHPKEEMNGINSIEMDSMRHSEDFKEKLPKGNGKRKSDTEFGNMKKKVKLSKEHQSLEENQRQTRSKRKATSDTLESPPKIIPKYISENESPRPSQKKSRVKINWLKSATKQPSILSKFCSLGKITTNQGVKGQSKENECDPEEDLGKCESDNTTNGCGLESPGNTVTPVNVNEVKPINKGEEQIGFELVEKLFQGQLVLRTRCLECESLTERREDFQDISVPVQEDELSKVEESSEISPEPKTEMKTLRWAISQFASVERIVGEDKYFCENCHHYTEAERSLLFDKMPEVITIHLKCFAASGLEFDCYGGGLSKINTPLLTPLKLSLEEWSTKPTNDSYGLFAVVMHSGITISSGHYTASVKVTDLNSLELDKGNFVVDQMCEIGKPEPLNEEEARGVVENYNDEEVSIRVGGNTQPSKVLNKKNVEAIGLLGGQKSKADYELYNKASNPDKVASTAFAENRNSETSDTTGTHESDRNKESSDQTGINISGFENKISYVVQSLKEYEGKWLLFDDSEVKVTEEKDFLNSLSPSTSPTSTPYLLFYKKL
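High-throughput fluorogenic screen: 1nM USP1/UAF1 complex, Ub-Rho substrate 150nM final, 50mM HEPES pH 7.8 with 0.5mM EDTA, 0.1 mg/ml BSA, 1mM TCEP and 0.01% Tween-20.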
Tau fluor cs: Counterscreen qHTS for Inhibitors of Tau Fibril Formation, Fluorescence Polarization; hit rate 0.93% among 280,000; AID 1463, 2008; tau K18 P301L (four-repeat tau fragment) Alexa594 fluorescence, heparin fibrillization; Potency, µM (titrated, usually from 57.7 µM); also: nearly all actives have a fitted effect of over 55% in size
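Human K18 P301L tau (15 uM unlabeled plus 0.24 uM Alexa 594-labeled, final) in 100 mM sodium acetate pH 7 was mixed with compound and 20 uM heparin and incubated 6 hr at 37 C.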
Coupling enz: qHTS Assay for Inhibitors of Fructose-1,6-bisphosphate Aldolase from Giardia Lamblia: Coupling assay counterscreen; coupling enzyme system counterscreen, AmpLite Red fluorescence; hit rate 0.67% among 290,000; AID 2472, 2010; activity change, negative = inhibition, % at 58.2 µM, hits read low; in the data active = activity change below about -30%
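First, compound is pin-transferred into glyceraldehyde-3-phosphate coupling-enzyme reagent at 57.5 uM final and held 10 min at RT. Next, substrate, coupling system and AmpLite Red are added. After 20 min RT, fluorescence (525/598 nm) is read.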
Of the large screens only hits and unclear results are named; the others gave an inactive call; [ ] = another dose, or the depositor's remark. The list is not random: actives were taken first. Their share in the collection is about 2.3%. Unless noted, calls follow the shape of the dose curve; as a rule, active = well fitted curve in the direction sought with a large enough effect; inconclusive = small, poorly fitted or top-dose-only effect, or another doubt; inactive = no such curve, though single readings can be large; an effect the other way counts as inactive or inconclusive.

COC(=O)C1=C(C(=O)OC)[C@@H]2N(C)c3ccccc3[C@@]23C[C@@H](C(=O)OC)N(S(=O)(=O)c2ccc([N+](=O)[O-])cc2)C3=N1	none (no result: USP1 inh)
CCCN(CCC)CC(O)Cn1cc(/C=C/C(=O)c2ccc(OCC)cc2)c2ccccc21 (stereo not drawn)	Tau ThT inhib 8.9µM, Tau fluor cs inconclusive (no result: Coupling enz)
Oc1cc2c(cc1O)[C@@H]1c3ccc(O)c(O)c3OC[C@]1(O)C2	Tau ThT inhib 14µM, Tau fibril FP inconclusive, Tau fluor cs inconclusive (no result: USP1 inh)
CCC(=C(c1ccc(OC)cc1)c1ccc(OC)cc1)c1cn(CC(O)CN(CCO)CCO)c2ccccc12 (stereo not drawn)	Tau ThT inhib inconclusive, Tau fluor cs 13µM[quencher]
COC(=O)c1ccc(N2C(=O)CC(SCC(=O)Nc3ccc(OC)cc3)C2=O)cc1 (stereo not drawn)	none (no result: Tau ThT inhib, Tau fibril FP, Tau fluor cs)
CCc1ccc(C2CC(=O)N3CN(c4ccccc4)CSC3=C2C#N)cc1 (stereo not drawn)	Tau ThT inhib 32µM, Tau fibril FP inconclusive, Tau fluor cs inconclusive
CCOC(=O)c1cc(CC)sc1/N=C/c1c(O)ccc2ccccc12	Tau ThT inhib inconclusive, Coupling enz -34.5
O=C(Nc1nnc(S(=O)(=O)N2CCCC2)s1)c1ccccc1Cl	Tau ThT inhib 3.55µM, Tau fluor cs inconclusive
CCCCCSc1nc2sc3c(c2c(=O)n1-c1ccccc1)CCN(C(C)=O)C3	Tau ThT inhib inconclusive, Tau fibril FP inconclusive (no result: Coupling enz)
CC(C)c1ccc(C2Sc3ccccc3NC3=C2C(=O)c2ccccc23)cc1 (stereo not drawn)	Tau ThT inhib inconclusive, Tau fibril FP inconclusive, Tau fluor cs inconclusive (no result: Coupling enz)
COc1ccc(NC(=S)Nc2ccc(OCc3ccccc3)cc2)c(OC)c1	Tau ThT inhib inconclusive, Tau fibril FP inconclusive, Tau fluor cs 14µM[quencher]
Nc1cc(N2CCCCC2)c(Cl)cc1[N+](=O)[O-]	Tau ThT inhib 13µM, Tau fluor cs inconclusive
Cc1ccccc1/C=C/C(=O)NCC(=O)N1CCC(N(C)C2CCCCC2C)CC1 (stereo not drawn)	none
C/C(Cn1nnc([N+](=O)[O-])n1)=N\NC(=O)c1ccccc1O	Coupling enz -35
COc1ccc(CCNC(=O)c2cnc3sc(N4CCCCC4)nn3c2=O)cc1OC	none (no result: Coupling enz)
CC1=NOC(=O)/C1=C\c1ccc(-c2ccc(Br)cc2C(=O)O)o1	Tau ThT inhib inconclusive, Tau fibril FP inconclusive
O=C(Nc1cccc(Cl)c1)Nc1cc(S(=O)(=O)N2CCOCC2)ccc1N1CCCC1	Tau fluor cs 14.1µM[quencher]
CCc1ccc(S(=O)(=O)ON2C(=O)c3ccccc3C2=O)cc1	Tau ThT inhib 16µM, Tau fibril FP inconclusive
O=C(O)c1ccccc1C1=Nc2ccc(O)cc2Oc2cc(O)ccc21	USP1 inh 28.2µM
COc1cccc(C(=O)c2cn(CC(=O)NCc3ccccc3)c3nc(C)ccc3c2=O)c1	none (no result: Coupling enz)
CCCC(=O)OCC(=O)Nc1ccc(N=Nc2ccccc2)cc1	Tau ThT inhib 10µM, Tau fibril FP inconclusive, Tau fluor cs inconclusive
CC(C)CC(=O)Nc1nnc(S(=O)(=O)N2CCCCCC2)s1	Tau ThT inhib 2.8µM (no result: Coupling enz)
CC1=NN(c2ccc(C)c(C)c2)C(=O)/C1=C\C=C\c1ccc([N+](=O)[O-])o1	Tau ThT inhib 25.1µM, Tau fibril FP inconclusive, Tau fluor cs inconclusive
CCOC(=O)c1sc2ncn(CC(=O)Nc3ccc(N(C)C)cc3)c(=O)c2c1C	Tau fluor cs inconclusive (no result: Coupling enz)
Cc1cc(=O)[nH]c(N=N/C(=N/Nc2ccc(O)cc2)c2ccccc2)n1	none
COc1ccc(/C=N\NC(=O)c2cc(O)c(O)c(O)c2)cc1COc1ccc(C(=O)OCC(C)C)cc1	USP1 inh inconclusive (no result: Tau ThT inhib, Tau fibril FP, Tau fluor cs)
CNc1ccc(C(=O)c2ccccc2C(=O)O)cc1[N+](=O)[O-]	none
O=C(N/N=C/c1ccc(N2CCOCC2)o1)c1cccc([N+](=O)[O-])c1	Tau ThT inhib 8.91µM, Tau fibril FP inconclusive, Coupling enz -43.9
C=C1C[C@]23C[C@@]1(O)CC[C@H]2[C@@]12C=C[C@H](O)C(C)(C(=O)O1)[C@H]2[C@@H]3CC(=O)O	none (no result: USP1 inh)
C/C(Cn1nnc([N+](=O)[O-])n1)=N\NC(=O)c1ccc(O)cc1O	Tau ThT inhib inconclusive, Coupling enz -36
CCOc1cc(N2CCOCC2)c(OCC)cc1NC(C)C(=O)N1CCC(C)CC1 (stereo not drawn)	Tau ThT inhib inconclusive, Tau fibril FP inconclusive, Coupling enz -47
Cc1ccc(C)c(N2CCN(C(=O)CN3C(=O)CSc4c3c(C)nn4-c3ccccc3)CC2)c1	none (no result: Coupling enz)
Cc1ccc(NS(=O)(=O)c2ccc3[nH]c4c(c3c2)CCCC4)c(C)c1	Tau fluor cs inconclusive (no result: Coupling enz)
